# Measurements from ChEMBL document CHEMBL3988442, “University of Dundee, Small-Polar-MMV Screening Library” (2021).
# Target: T1, Methionyl-tRNA synthetase, putative (Leishmania donovani (strain BPK282A1)) (UniProt E9BF75)
# T1 sequence (whole entry): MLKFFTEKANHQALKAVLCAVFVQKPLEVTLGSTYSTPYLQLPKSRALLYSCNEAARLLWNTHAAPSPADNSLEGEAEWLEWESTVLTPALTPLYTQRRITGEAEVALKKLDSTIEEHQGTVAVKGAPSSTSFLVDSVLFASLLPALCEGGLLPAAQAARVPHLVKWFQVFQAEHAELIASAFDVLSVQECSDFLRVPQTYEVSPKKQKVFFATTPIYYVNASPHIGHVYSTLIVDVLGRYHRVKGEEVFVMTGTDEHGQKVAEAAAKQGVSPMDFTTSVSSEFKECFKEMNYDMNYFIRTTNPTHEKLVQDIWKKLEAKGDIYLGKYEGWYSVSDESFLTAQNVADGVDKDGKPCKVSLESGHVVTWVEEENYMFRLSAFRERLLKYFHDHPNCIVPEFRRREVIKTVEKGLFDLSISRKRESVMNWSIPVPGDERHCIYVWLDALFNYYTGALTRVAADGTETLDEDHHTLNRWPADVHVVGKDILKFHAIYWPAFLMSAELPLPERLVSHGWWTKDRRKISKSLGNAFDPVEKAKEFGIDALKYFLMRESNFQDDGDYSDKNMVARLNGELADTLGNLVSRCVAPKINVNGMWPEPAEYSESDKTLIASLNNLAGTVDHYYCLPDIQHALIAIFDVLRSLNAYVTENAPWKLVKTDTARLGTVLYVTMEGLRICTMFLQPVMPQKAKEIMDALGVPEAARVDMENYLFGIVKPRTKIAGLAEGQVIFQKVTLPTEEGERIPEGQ
# Test: Leishmania donovani Methionine tRNA synthetase (LdMetRS):v7. Dose response assay
# Type: functional
# Design: conc 80 nM, time 150 minutes
smiles,measurement,setting,value
COc1cccc(-c2noc3c2CN(c2ncnc4c2CCC4)CC3)c1,PXC50,MAX_EFFECT 38.4057971,< 4
same,PXC50,MAX_EFFECT 40.13605442,< 4
same,PXC50,MAX_EFFECT 45.70928196,< 4
CC(C)Nc1nc(Nc2ccc(F)c(F)c2)nc2c1cnn2C,PXC50,"BOTTOM 6.912856457, HILLSLOPE 1.265127605, MAX_EFFECT 60.96491228, TOP 58.85327881",5.32
same,PXC50,"BOTTOM 8.026516696, HILLSLOPE 1.466204418, MAX_EFFECT 55.47073791, TOP 58.34935066",5.27
same,PXC50,"BOTTOM 8.495247693, HILLSLOPE 1.610767227, MAX_EFFECT 62.64150943, TOP 64.37148882",5.22
COCCNc1cc(-c2ccccc2CCN)c2cc[nH]c2n1,PXC50,"BOTTOM -0.0153, HILLSLOPE 1.167622452, MAX_EFFECT 63.88888889, TOP 100.0",4.2
same,PXC50,MAX_EFFECT 46.30872483,< 4
same,PXC50,MAX_EFFECT 46.96707106,< 4
Cc1cnn(CCNCc2c(C)nn(-c3ccccc3)c2C)c1,PXC50,MAX_EFFECT 6.52173913,< 4
same,PXC50,MAX_EFFECT 6.802721088,< 4
same,PXC50,MAX_EFFECT 12.78458844,< 4
COc1cnc(Nc2ccc(F)c(F)c2)nc1NCCO,PXC50,"BOTTOM 1.119092506, HILLSLOPE 0.867597172, MAX_EFFECT 78.41409692, TOP 85.56949583",5.21
same,PXC50,"BOTTOM 1.563075745, HILLSLOPE 0.960019265, MAX_EFFECT 80.27079304, TOP 89.78065845",4.95
same,PXC50,"BOTTOM 4.457946708, HILLSLOPE 0.924831459, MAX_EFFECT 80.78512397, TOP 87.63131575",5.14
O=C(O)CC1COCCN1C(=O)C1(c2ccc(Cl)cc2)CCC1 (configuration not stated),PXC50,MAX_EFFECT 1.360544218,< 4
same,PXC50,MAX_EFFECT 1.449275362,< 4
same,PXC50,MAX_EFFECT 4.378283713,< 4
O=C(CCc1n[nH]c2c1CCCC2)N1C[C@@H]2CC[C@H](C1)N(CC1CC1)C2,PXC50,"BOTTOM 12.11622841, HILLSLOPE 1.527540497, MAX_EFFECT 61.47110333, TOP 100.0",4.08
same,PXC50,"BOTTOM -0.508945456, HILLSLOPE 1.017254843, MAX_EFFECT 57.14285714, TOP 100.0",4.12
same,PXC50,"BOTTOM -1.441363941, HILLSLOPE 1.01121357, MAX_EFFECT 60.86956522, TOP 100.0",4.2
Cn1ncc2c(NC3CCCCC3O)nc(Nc3ccc(F)c(F)c3)nc21 (configuration not stated),PXC50,"BOTTOM -1.097292769, HILLSLOPE 1.183920675, MAX_EFFECT 57.48218527, TOP 58.96974935",5.31
same,PXC50,"BOTTOM -1.326166196, HILLSLOPE 1.398612708, MAX_EFFECT 60.37735849, TOP 61.95804926",5.4
same,PXC50,"BOTTOM -2.072986449, HILLSLOPE 1.170002512, MAX_EFFECT 60.08583691, TOP 62.14142479",5.35
CN(c1ncnc2ccccc12)C1CCCN(c2cccnn2)C1 (configuration not stated),PXC50,"BOTTOM 0.59496429, HILLSLOPE 1.142527095, MAX_EFFECT 61.72248804, TOP 100.0",4.15
same,PXC50,"BOTTOM 4.775047561, HILLSLOPE 1.968197794, MAX_EFFECT 73.89635317, TOP 73.89635317",4.48
same,PXC50,"BOTTOM 7.086189247, HILLSLOPE 1.125976509, MAX_EFFECT 60.07005254, TOP 100.0",4.1
same,PXC50,"BOTTOM 8.519162934, HILLSLOPE 1.512392504, MAX_EFFECT 75.36231884, TOP 100.0",4.28
same,PXC50,"BOTTOM -1.496045735, HILLSLOPE 1.12468747, MAX_EFFECT 69.3877551, TOP 100.0",4.34
OCCNc1nc(Nc2cccc(F)c2)nc2ccsc12,PXC50,"BOTTOM 3.044431964, HILLSLOPE 0.890140098, MAX_EFFECT 69.62809917, TOP 98.77893837",4.42
same,PXC50,"BOTTOM -0.299639933, HILLSLOPE 0.74457476, MAX_EFFECT 65.18375242, TOP 100.0",4.37
same,PXC50,"BOTTOM -0.909696564, HILLSLOPE 1.048927528, MAX_EFFECT 68.28193833, TOP 78.21382142",4.73
CC(CO)Nc1nc(Nc2ccc(F)c(F)c2)nc2c1cnn2C (configuration not stated),PXC50,"BOTTOM 2.552520772, HILLSLOPE 1.745088914, MAX_EFFECT 107.6446281, TOP 100.0",4.83
same,PXC50,"BOTTOM 8.006700064, HILLSLOPE 1.180035315, MAX_EFFECT 70.20872865, TOP 73.72941327",5.16
same,PXC50,"BOTTOM -2.864211308, HILLSLOPE 1.095022811, MAX_EFFECT 93.83259912, TOP 100.0",4.9
Cn1ncc2c(NCC3CCCO3)nc(Nc3ccc(F)c(F)c3)nc21 (configuration not stated),PXC50,"BOTTOM 1.649824941, HILLSLOPE 0.742759749, MAX_EFFECT 82.45614035, TOP 99.7468185",4.96
same,PXC50,"BOTTOM 4.130822452, HILLSLOPE 0.904236715, MAX_EFFECT 86.03773585, TOP 94.6325805",4.99
same,PXC50,"BOTTOM 7.824180632, HILLSLOPE 1.170320257, MAX_EFFECT 82.95165394, TOP 90.00397209",4.93
C[C@@H](CO)Nc1ccnc(Nc2cccc(C(F)(F)F)c2)n1,PXC50,"BOTTOM 1.593845471, HILLSLOPE 0.816282678, MAX_EFFECT 64.11214953, TOP 100.0",4.29
same,PXC50,"BOTTOM 3.003400849, HILLSLOPE 0.886139555, MAX_EFFECT 64.25619835, TOP 100.0",4.3
same,PXC50,"BOTTOM -0.445089983, HILLSLOPE 0.824021196, MAX_EFFECT 60.35242291, TOP 100.0",4.26
c1ccc(CNc2ncc(CN3CCCN4CCC[C@H]4C3)cn2)cc1,PXC50,"BOTTOM -0.610075864, HILLSLOPE 1.031656218, MAX_EFFECT 61.9047619, TOP 100.0",4.18
same,PXC50,"BOTTOM -1.183822823, HILLSLOPE 1.053099151, MAX_EFFECT 65.67425569, TOP 100.0",4.24
same,PXC50,MAX_EFFECT 60.86956522,< 4
Cc1ccnc(C2CN(Cc3ccc(-c4ccccc4C(=O)O)o3)C2)n1,PXC50,"BOTTOM 9.249913927, HILLSLOPE 1.102722508, MAX_EFFECT 60.83188908, TOP 100.0",4.12
same,PXC50,"BOTTOM 9.895143899, HILLSLOPE 1.447637201, MAX_EFFECT 79.86111111, TOP 100.0",4.36
same,PXC50,"BOTTOM 14.75237733, HILLSLOPE 1.939721289, MAX_EFFECT 72.48322148, TOP 100.0",4.2
